From PubChem BioAssay AID1847 (The Scripps Research Institute Molecular Screening Center, 2009)
Values joined by “and” are separate entries in the source; they are usually repeats but may differ in a detail not shown here. Equal entries are not always repeated. Hit rate of the full screen: of about 2,300 compounds, about 1,100 (48%) were called active. So high a share suggests a set chosen from earlier hits. A selection follows. Values without a mark were called inactive.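 How the source made its calls: active means inhibition above the mean inhibition of all tested sample wells plus 3 SD (cut at about 10% in these data); inactive means the rest.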

Each molecule was assayed against Luciferin 4-monooxygenase (Photinus pyralis) (UniProt P08659) (assay: firefly luciferase inhibitors, HSP90 counter-screen, confirmation, artefact control for HSP90 inhibitor project, biochemical, luminescence, triplicate (AID 1847;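 further: 0% = DMSO with luciferase and 100% = wells lacking luciferase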)). Details: purified native firefly luciferase, at 5.9 µM, hits give high values.
Sequence of Luciferin 4-monooxygenase (Photinus pyralis) (P08659 whole entry, looked up): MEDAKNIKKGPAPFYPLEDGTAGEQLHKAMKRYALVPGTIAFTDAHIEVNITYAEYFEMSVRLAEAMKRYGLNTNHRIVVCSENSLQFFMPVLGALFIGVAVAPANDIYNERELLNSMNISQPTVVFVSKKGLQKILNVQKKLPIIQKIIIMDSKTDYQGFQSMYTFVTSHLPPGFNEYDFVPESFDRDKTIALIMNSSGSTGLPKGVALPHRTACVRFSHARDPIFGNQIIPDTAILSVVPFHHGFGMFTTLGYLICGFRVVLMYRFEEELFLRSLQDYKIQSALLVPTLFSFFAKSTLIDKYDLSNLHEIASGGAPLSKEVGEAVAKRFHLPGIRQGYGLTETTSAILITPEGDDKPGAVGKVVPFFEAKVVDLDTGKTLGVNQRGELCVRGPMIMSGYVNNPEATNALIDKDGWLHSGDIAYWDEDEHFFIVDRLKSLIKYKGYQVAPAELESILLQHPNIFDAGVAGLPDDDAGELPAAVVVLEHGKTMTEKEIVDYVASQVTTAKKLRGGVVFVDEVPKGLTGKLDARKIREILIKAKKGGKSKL
With `CN(c1ccc2nc3ccccc3c(=O)n2n1)C1CCCCC1` the inhibition was 87.3% (active).
With `Cc1cccc(NC(=O)/C=C/c2ccc3c(c2)OCO3)n1` the inhibition was 30.9% (active).
In the case of `CC(C)Nc1ccc(-n2nc3ccccc3[n+]2[O-])cc1`, the inhibition is reported as 44% (active).
For `Cc1sc2nc(CSCC(=O)Nc3c(Cl)cccc3Cl)[nH]c(=O)c2c1C`, the inhibition was -10.5%.
Work on `CCOC(=O)N1CCN(Cc2nc3c(c(=O)n(C)c(=O)n3C)n2Cc2ccccc2)CC1` yielded an inhibition of -8.93%.
`O=C(Nc1nc2ccccc2s1)c1ccc2c(c1)OCO2` was tested, and the inhibition was 56% (active).
In the case of `Cc1csc(SCC(=O)Nc2sccc2C#N)n1`, the inhibition is reported as 8.6%.
With `Cc1nc(NC(=O)c2cccc(Cl)c2)sc1-c1csc(Nc2cccc(Cl)c2)n1` the inhibition was -10.7%.
In the case of `O=[N+]([O-])/C=C/c1ccc2c(ccn2Cc2ccccc2)c1`, the inhibition is reported as 5.87%.
For `CCCCCc1ccc(-c2ccc(C(=O)O)cc2)nc1`, the inhibition was 57.8% (active).
Work on `Cc1cccc(C(=O)OC(C)CN2CCN(C)CC2)c1` (stereo not given) yielded an inhibition of -7.93%.
`COc1ccc(CNC(=O)/C(C#N)=C/c2cccc(OC)c2OC)cc1` was tested, and the inhibition was -0.6%.
`CCCCC(=O)Nc1nc(C)c(-c2csc(Nc3ccc(Cl)cc3)n2)s1` showed an inhibition of -9.5%.
`Cc1cnc(NC(=O)c2ccccn2)s1` was tested, and the inhibition was 15.6% (active).
In the case of `CCN(CCCNC(=O)c1ccc2c(c1)NC(=O)CN2C)c1cccc(C)c1`, the inhibition is reported as -5.03%.
For `Clc1ccc2nc(CSc3ccccc3)cn2c1`, the inhibition was 53% (active).
`COCc1cc(=O)[nH]c2cc(NC(=O)C(F)(F)F)c(C)cc12` was tested, and the inhibition was -7%.
For `O=C(OC1CCOC1=O)c1ccc(-c2nc3ccccc3s2)s1` (stereo not given), the inhibition was 65.2% (active).
With `Cc1nn(CC(=O)Nc2ccc(F)cc2)c(=O)c2ccccc12` the inhibition was -7.73%.
In the case of `COc1ccc(-c2cn3ccc(C)cc3n2)cc1`, the inhibition is reported as 69.7% (active).
`CCOc1c(Br)cc(/C=C2\C(=O)N(CCC#N)N=C2C)cc1OC` was tested, and the inhibition was 29.9% (active).
`O=C(CN1C(=O)c2ccccc2S1(=O)=O)N1CCc2ccccc21` gave an inhibition of -9.57%.
With `Cc1ccsc1C(=O)OCC(=O)c1cc(C)n(CC2CCCO2)c1C` (stereo not given) the inhibition was 85.4% (active).
`O=C(Cc1ccccc1)N1CCN(S(=O)(=O)c2ccc([N+](=O)[O-])cc2)CC1` was tested, and the inhibition was -3.47%.
Molecule `CCOC(=O)C1=C(c2ccc(OC)cc2)C(=O)c2ccccc2C1=O` has an inhibition of -5.23%.
Work on `Oc1c(C=Nc2cccc3nsnc23)ccc2ccccc12` yielded an inhibition of -18.8%.
With `COc1cc(SC)ccc1C(=O)Nc1nc(C)cs1` the inhibition was 90.1% (active).
For `COc1ccc(C(=O)/C=C/Nc2ccccn2)cc1`, the inhibition was 90.9% (active).
`Cc1ccc(Nc2nc(-c3sc(NC(=O)c4ccccc4)nc3C)cs2)cc1` gave an inhibition of -23.6%.
With `Cc1ccc2nc(/C(C#N)=C\c3ccc(OC(=O)c4cccs4)cc3)[nH]c2c1` the inhibition was -9.37%.
In the case of `COc1ccc(/C=N/Nc2ccccc2C(=O)O)cc1`, the inhibition is reported as 23.4% (active).
`c1c2c(cc3sc(N4CCCCC4)nc13)OCCO2` was tested, and the inhibition was 80% (active).
For `COC(=O)c1sc(NC(=O)c2ccc(OC)cc2OC)nc1C`, the inhibition was 56.6% (active).
`O=C(O)c1ccc(N=NN2CCOCC2)cc1` was tested, and the inhibition was -12.9%.
In the case of `c1ccc(-c2ccc3c(c2)NC(C2Nc4cc(-c5ccccc5)ccc4O2)O3)cc1` (stereo not given), the inhibition is reported as -6.37%.
`Cc1nc2ccc(C(=O)O)cc2[nH]1` was tested, and the inhibition was 4.87%.
`CCS(=O)(=O)c1cc([N+](=O)[O-])c(Sc2ccccc2N)s1` was tested, and the inhibition was 46% (active).
`COc1ccc(-n2nnnc2-c2nc3ccccc3s2)cc1` was tested, and the inhibition was 52.3% (active).
Molecule `Cc1ccc(C(=O)COC(=O)c2cccc(N3C(=O)c4c(C)nc5ccccc5c4C3=O)c2)cc1C` has an inhibition of -20.1%.
`CSCCC(C(=O)NC1=NCCS1)N1C(=O)c2ccccc2C1=O` (stereo not given) gave an inhibition of -8.47%.
`O=C(Nc1ccccc1C(=O)O)c1ccc(N2C(=O)C3CC=CCC3C2=O)cc1` (stereo not given) showed an inhibition of -15.7%.
With `Nc1ccc(-c2nnc(-c3ccccc3)o2)cc1` the inhibition was -10.8%.
`CCCCNC(=O)Nc1c(C)cc(SC#N)cc1C` was tested, and the inhibition was -1.43%.
Work on `Cc1nnc(SCC(=O)N2c3ccccc3C(C)(c3ccc(Cl)cc3)CC2(C)C)s1` (stereo not given) yielded an inhibition of -1.27%.
`Cc1ccc(C(=O)CSc2ccccc2C(=O)O)cc1` gave an inhibition of -0.87%.
With `COc1ccc(-c2nc(-c3ccccc3)no2)c(OC)c1` the inhibition was 81.7% (active).
In the case of `CCOc1ccc(C2NC(=S)NC3=C2CCc2ccccc23)cc1` (stereo not given), the inhibition is reported as 27.2% (active).
`CC(C)CNC(=O)CC(NCC(C)C)C(=O)O` (stereo not given) showed an inhibition of -6.07%.
With `CC(C)(C)OC(=O)c1c(N)n(CCCN2CCCC2=O)c2nc3ccccc3nc12` the inhibition was -7.33%.
In the case of `COc1ccc(Nc2ncnc3ccc(Br)cc23)c(OC)c1`, the inhibition is reported as 55.5% (active).
In the case of `CN(CCO)c1ccc(/C=N/Nc2nncc3ccccc23)cc1`, the inhibition is reported as 84.2% (active).
`COc1cccc(/C=C/c2ccc3ccccc3n2)c1OC(C)=O` was tested, and the inhibition was -12.7%.
Molecule `CCOC(=O)CNC(=O)c1nn(-c2cccc(OC)c2)c(=O)c2ccccc12` has an inhibition of -3.73%.
For `CC(OC(=O)c1ccc2noc(-c3ccccc3)c2c1)C(N)=O` (stereo not given), the inhibition was -3.9%.
`Clc1cccc(N=C2NN=C(c3ccc4c(c3)OCCO4)CS2)c1` was tested, and the inhibition was 36.7% (active).
For `COc1cc(NS(=O)(=O)c2ccc3ccccc3c2)c2ncccc2c1`, the inhibition was -7.83%.
Molecule `COc1cc(C(=O)NN(CCC#N)C2=NS(=O)(=O)c3ccccc32)cc(OC)c1OC` has an inhibition of -6.77%.
`O=C(CSC(=S)N1CCOCC1)c1ccccc1` was tested, and the inhibition was 34.5% (active).
`Cc1ccc(-c2cn3cc(C)ccc3n2)cc1` was tested, and the inhibition was 87.3% (active).
For `COC(=O)C1[C@H]2SC(C)(C)C(C(=O)OC)N2C(=O)N1Cc1nc2ccccc2s1` (stereo not given in full), the inhibition was -10.3%.
Work on `COC(=O)c1sc(NC(=O)c2csc3c2CCCC3)nc1C` yielded an inhibition of -24.8%.
For `CCCCOCCCNC(=O)c1ccccc1OCC`, the inhibition was -6.47%.
For `C=CCN1CCN(C(=O)CCCc2ccccc2)CC1`, the inhibition was 37.2% (active).
`CN(C)c1ccc(-n2cccc2/C=N/n2cnnc2)cc1` gave an inhibition of -11.7%.
For `CCc1ccc(Nc2ncc3c(n2)CC(c2ccco2)CC3=O)cc1` (stereo not given), the inhibition was -15%.
Molecule `C/C(=N\NC(=S)NC1CCCCC1)c1ccc(C)o1` has an inhibition of -11.1%.
With `Cc1ccc(C(=O)O/N=C(\N)c2ccccn2)cc1Cl` the inhibition was 79.1% (active).
`COc1cccc2c(C)c(C(=O)O)[nH]c12` was tested, and the inhibition was 30.6% (active).
For `c1ccc(-c2noc(-c3cccs3)n2)nc1`, the inhibition was 27.4% (active).
With `CCc1ccc2oc(-c3ccc(N)cc3)nc2c1` the inhibition was 51% (active).
With `COc1cc(CNC2CCCCC2)c(Br)cc1OC1CCCC1` the inhibition was 1%.
`CCc1nc(SCC(=O)Nc2ccccc2OC)n[nH]1` showed an inhibition of 0.13%.
For `CCCOc1ccc(C(=O)NCCc2ccccc2)cc1`, the inhibition was 44% (active).
`Cc1ccc(Nc2nc(-c3ccc(O)cc3O)cs2)nc1` gave an inhibition of -25.8%.
`COc1ccc(C(=O)Nc2ccccc2C(=O)N/N=C/c2ccccc2OC)cc1` was tested, and the inhibition was 43.8% (active).
`CCN(CC)CCn1c(N)c(S(=O)(=O)c2ccccc2)c2nc3ccccc3nc21` was tested, and the inhibition was -7.93%.
With `O=C(Cn1c[n+](CC(=O)c2ccc([N+](=O)[O-])cc2)cn1)c1ccc([N+](=O)[O-])cc1` the inhibition was -6.5% and -8.93%.
For `Cc1cc(C(=O)COC(=O)C2CC2)c(C)n1-c1ccc(F)cc1`, the inhibition was 88.4% (active).
In the case of `Cc1ccc2nc(-c3ccc(Br)cc3)cn2c1`, the inhibition is reported as 81.5% (active).
In the case of `CCCS(=O)(=O)N1CCCC(C(=O)NCCN2CCCCC2C)C1` (stereo not given), the inhibition is reported as -4.93%.
For `O=C(Nc1ccccc1)c1ccc2c(c1)OCCCO2`, the inhibition was 32.8% (active).
`CCOC(=O)c1nc(C)n(-c2ccc(Cl)cc2Cl)n1` was tested, and the inhibition was -5.2%.
In the case of `O=C(Nc1cccnc1)c1noc2c1CCCCC2`, the inhibition is reported as 38.6% (active).
Molecule `Cc1ccc(-n2c(SCC(=O)Nc3ncc(Cl)cc3Cl)nc3ccccc32)cc1` has an inhibition of -5.93%.
With `Clc1ccc(-c2cc(-c3ccccn3)on2)c(Cl)c1` the inhibition was 81.9% (active).
`CCOc1ccc(OCc2ccc(C(=O)N(C)c3ccccc3)o2)cc1` showed an inhibition of -13.3%.
`O=C(Nc1ccc2c(c1)OCCO2)C1CCCN(c2ncccn2)C1` (stereo not given) was tested, and the inhibition was 20.5% (active).
`CCOc1ccc(N/C=C/C(=O)c2ccccc2)cc1` was tested, and the inhibition was 62.8% (active).
`CCOc1ccc(OCc2cccc(C(=O)N(CC)CC)c2)cc1` was tested, and the inhibition was 22.5% (active).
`N#C/C=C\Oc1ccc(Cl)cc1N` gave an inhibition of -7.1%.
`COc1ccc(/C=C/c2noc(-c3ccccc3OC(C)=O)n2)cc1` was tested, and the inhibition was -12.5%.
With `Cn1c(-c2ccco2)nc2cc3ccccc3cc21` the inhibition was 51.4% (active).
Molecule `O=C1CCC([N+](=O)[O-])C(c2ccccc2Br)N1` (stereo not given) has an inhibition of -7.7%.
For `O=c1oc(/C=C/c2ccccc2)nc2ccccc12`, the inhibition was -16.5%.
`Cc1nc2cc(NC(=O)Nc3cccc(F)c3)ccc2n1C` was tested, and the inhibition was 21.4% (active).
`COc1ccc(Cl)cc1NC(=O)Cn1nc(-c2ccc(C)cc2)n(C)c1=S` showed an inhibition of -10.3%.
With `CC(C)c1nc2ccc(C(=O)O)cc2[nH]1` the inhibition was 31.5% (active).
With `COc1ccc(C(=O)Nc2ccccc2C(=O)N/N=C/c2ccc(O)c(OC)c2)cc1` the inhibition was 93.5% (active).
With `CCOc1ccc(-c2nnc(-c3ccco3)o2)cc1` the inhibition was 56.9% (active).
With `Cc1cccc(CCNC(=O)Cn2ncc3c([nH]c4ccc(C)cc43)c2=O)c1` the inhibition was -0.53%.
